Experimental data published in paper PMC7862700, “An all-to-all approach to the identification of sequence-specific readers for epigenetic DNA modifications on cytosine”.

Legend:
Experiment in all cases: DAPPL (digital affinity profiling via proximity ligation, sequencing); 10 mM Tris-HCl pH 7.5, 50 mM NaCl, 1 mM DTT, 4% glycerol, room temperature, 30 min; GST-TFs on glutathione beads, 16-mer random dsDNA library, 0.1% formaldehyde crosslink after washing; high values mean tight binding
[1] = target: T1, FEV (Homo sapiens, UniProt Q99581 1-238); conditions: protein: recombinant; tags: N-terminal GST; dsDNA, one strand shown
T1 sequence: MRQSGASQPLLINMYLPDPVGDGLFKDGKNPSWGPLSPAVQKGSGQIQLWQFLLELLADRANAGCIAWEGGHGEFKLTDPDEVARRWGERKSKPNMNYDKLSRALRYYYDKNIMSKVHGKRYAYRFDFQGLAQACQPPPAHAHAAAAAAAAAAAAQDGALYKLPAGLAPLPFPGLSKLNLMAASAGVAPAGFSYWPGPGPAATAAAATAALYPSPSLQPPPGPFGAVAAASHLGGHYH
Method in brief: (§1)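 Pools of DNA-barcoded human transcription factors, expressed in yeast as GST fusions on glutathione beads and combined with a tag-only sample, were incubated with 200 nmole of a 16-mer random double-stranded DNA library. Incubation took 30 min at room temperature in Tris/NaCl/DTT/glycerol buffer and was followed by washing, 0.1% formaldehyde crosslinking, proximity ligation (BsaI/T4 ligase, 1 h, 37 °C), PCR amplification and sequencing on an Illumina NextSeq500. Binding signal is the ratio of a hexamer's read frequency for a factor to its frequency for the tag-only sample.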

[2] = target: ETV5 (Homo sapiens, UniProt P41161 1-510); conditions: protein: recombinant; tags: N-terminal GST; dsDNA, one strand shown
Method in brief: as §1

[3] = target: HSF1 (Homo sapiens, UniProt Q00613 1-529); conditions: protein: recombinant; tags: N-terminal GST; chain copies: 3; dsDNA, one strand shown
Method in brief: as §1

[4] = target: T2, SPIC (Homo sapiens, UniProt Q8N5J4 1-248); conditions: protein: recombinant; tags: N-terminal GST; dsDNA, one strand shown
T2 sequence: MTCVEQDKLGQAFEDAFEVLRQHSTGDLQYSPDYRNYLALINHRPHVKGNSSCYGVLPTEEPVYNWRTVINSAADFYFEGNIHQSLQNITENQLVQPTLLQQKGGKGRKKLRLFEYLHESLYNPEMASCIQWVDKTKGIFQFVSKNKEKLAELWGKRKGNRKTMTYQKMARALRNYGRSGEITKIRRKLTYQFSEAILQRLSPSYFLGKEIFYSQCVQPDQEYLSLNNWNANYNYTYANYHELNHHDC
Method in brief: as §1

[5] = target: ELF4 (Homo sapiens, UniProt Q99607 1-663); conditions: protein: recombinant; tags: N-terminal GST; dsDNA, one strand shown
Method in brief: as §1

[6] = target: T3, ELK4 (Homo sapiens, UniProt P28324-2 1-405); conditions: protein: recombinant; tags: N-terminal GST; dsDNA, one strand shown
T3 sequence: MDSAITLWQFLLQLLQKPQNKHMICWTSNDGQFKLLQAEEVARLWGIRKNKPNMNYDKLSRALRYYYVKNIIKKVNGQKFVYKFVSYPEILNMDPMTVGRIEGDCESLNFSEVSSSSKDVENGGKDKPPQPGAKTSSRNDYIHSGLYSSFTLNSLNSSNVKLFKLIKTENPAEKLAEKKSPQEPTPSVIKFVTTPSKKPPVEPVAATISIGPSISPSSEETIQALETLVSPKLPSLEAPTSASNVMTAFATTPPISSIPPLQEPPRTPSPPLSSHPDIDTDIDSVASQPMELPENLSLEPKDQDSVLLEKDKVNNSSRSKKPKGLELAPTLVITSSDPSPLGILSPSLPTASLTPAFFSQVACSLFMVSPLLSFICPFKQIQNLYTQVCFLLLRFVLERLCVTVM
Method in brief: as §1

[7] = target: T4, ETV2 (Homo sapiens, UniProt O00321 1-342); conditions: protein: recombinant; tags: N-terminal GST; dsDNA, one strand shown
T4 sequence: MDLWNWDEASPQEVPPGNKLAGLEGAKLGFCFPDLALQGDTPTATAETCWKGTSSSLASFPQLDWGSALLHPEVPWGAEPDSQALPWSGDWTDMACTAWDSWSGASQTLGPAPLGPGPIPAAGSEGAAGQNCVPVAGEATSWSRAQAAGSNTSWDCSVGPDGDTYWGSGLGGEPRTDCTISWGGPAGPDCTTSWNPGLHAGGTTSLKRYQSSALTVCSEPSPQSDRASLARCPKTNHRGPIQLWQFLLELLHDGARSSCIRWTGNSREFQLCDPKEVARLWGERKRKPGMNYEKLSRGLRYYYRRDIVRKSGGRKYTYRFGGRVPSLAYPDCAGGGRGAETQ
Method in brief: as §1

[8] = target: T5, ELF3 (Homo sapiens, UniProt P78545 1-371); conditions: protein: recombinant; tags: N-terminal GST; dsDNA, one strand shown
T5 sequence: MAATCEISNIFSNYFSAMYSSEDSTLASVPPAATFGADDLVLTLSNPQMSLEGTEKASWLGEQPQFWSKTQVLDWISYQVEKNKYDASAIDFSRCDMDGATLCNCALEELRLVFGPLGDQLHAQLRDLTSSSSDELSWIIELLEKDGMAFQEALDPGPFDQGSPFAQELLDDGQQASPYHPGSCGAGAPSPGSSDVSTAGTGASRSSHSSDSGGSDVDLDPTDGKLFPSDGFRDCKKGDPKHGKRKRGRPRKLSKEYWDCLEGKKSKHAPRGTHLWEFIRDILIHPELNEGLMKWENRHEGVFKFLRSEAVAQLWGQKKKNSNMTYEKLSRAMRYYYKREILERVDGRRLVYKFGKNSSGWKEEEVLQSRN
Method in brief: as §1

[9] = target: CRX (Homo sapiens, UniProt O43186 1-299); conditions: protein: recombinant; tags: N-terminal GST; dsDNA, one strand shown
Method in brief: as §1

[10] = target: ETV1 (Homo sapiens, UniProt P50549 1-477); conditions: protein: recombinant; tags: N-terminal GST; dsDNA, one strand shown
Method in brief: as §1

Sequence of ETV5 (P41161 whole entry): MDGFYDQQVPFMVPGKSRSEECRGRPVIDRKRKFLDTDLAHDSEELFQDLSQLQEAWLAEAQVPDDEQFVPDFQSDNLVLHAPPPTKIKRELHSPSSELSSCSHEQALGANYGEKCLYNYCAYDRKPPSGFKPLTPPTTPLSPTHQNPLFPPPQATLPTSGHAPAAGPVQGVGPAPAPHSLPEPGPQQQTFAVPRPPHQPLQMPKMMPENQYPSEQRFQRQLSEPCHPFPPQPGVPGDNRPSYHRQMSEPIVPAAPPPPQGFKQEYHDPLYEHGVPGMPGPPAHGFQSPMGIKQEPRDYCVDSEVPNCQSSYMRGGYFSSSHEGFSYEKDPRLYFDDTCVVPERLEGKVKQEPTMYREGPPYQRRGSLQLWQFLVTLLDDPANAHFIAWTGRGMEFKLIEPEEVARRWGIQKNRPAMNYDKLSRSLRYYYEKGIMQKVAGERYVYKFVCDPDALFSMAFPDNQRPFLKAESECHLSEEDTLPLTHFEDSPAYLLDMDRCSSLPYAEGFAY
Sequence of ELF4 (Q99607 whole entry): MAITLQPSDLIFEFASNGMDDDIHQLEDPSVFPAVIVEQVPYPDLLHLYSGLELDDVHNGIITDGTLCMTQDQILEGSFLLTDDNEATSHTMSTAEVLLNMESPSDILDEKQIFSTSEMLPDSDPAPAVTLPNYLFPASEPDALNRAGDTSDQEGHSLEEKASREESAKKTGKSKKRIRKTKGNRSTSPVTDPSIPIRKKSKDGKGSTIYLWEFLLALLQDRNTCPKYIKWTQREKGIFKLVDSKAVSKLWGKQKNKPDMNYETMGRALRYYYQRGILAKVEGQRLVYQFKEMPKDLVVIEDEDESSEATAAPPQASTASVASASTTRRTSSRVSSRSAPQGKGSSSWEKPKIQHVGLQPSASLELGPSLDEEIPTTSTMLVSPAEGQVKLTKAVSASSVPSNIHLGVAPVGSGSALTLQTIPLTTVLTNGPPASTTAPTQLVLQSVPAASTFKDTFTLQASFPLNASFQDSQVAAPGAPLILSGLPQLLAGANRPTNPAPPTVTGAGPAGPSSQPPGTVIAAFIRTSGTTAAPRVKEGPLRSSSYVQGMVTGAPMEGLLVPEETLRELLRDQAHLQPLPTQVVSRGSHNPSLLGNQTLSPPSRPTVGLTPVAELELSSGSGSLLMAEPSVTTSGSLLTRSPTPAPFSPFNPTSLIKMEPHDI
Sequence of CRX (O43186 whole entry): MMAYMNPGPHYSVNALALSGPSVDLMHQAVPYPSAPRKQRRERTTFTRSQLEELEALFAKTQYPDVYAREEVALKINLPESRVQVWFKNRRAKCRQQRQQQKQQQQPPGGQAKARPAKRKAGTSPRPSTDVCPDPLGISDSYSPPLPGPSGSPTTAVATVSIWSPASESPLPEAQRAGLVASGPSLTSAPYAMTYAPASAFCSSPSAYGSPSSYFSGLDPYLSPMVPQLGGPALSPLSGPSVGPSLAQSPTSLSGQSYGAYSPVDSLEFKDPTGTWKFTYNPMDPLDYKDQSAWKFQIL
Sequence of ETV1 (P50549 whole entry): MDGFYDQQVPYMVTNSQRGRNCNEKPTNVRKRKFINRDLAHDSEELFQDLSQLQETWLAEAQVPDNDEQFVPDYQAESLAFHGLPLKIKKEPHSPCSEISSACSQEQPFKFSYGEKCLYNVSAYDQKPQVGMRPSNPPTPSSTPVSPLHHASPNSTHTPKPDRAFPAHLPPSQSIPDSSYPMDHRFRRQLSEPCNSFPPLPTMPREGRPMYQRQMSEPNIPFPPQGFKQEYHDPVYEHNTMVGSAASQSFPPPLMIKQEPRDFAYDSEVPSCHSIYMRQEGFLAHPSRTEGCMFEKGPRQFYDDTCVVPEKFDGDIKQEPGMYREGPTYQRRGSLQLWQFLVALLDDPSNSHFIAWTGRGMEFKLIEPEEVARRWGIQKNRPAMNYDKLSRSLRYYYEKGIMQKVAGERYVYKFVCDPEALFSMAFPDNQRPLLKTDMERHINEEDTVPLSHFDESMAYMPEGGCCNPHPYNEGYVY
Sequence of HSF1 (Q00613 whole entry): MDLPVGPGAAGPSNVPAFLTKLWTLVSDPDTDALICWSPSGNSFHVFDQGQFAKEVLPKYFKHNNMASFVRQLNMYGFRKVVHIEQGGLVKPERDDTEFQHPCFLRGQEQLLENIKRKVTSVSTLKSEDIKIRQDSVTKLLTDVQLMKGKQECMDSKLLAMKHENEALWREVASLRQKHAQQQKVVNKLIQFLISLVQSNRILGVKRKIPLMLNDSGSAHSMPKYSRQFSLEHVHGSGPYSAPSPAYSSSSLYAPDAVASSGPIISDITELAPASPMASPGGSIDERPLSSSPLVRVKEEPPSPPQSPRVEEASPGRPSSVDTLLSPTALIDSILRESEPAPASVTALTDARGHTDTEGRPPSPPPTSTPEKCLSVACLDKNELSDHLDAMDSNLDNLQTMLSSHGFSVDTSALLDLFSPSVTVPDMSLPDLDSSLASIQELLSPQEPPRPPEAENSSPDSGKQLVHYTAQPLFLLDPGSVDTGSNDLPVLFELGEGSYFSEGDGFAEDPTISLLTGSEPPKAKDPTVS

Sequence	binding signal [1]	binding signal [2]	binding signal [3]	binding signal [4]	binding signal [5]	binding signal [6]	binding signal [7]	binding signal [8]	binding signal [9]	binding signal [10]
TGCTCC	1.38 fold enrichment (6-mer frequency, TF over GST control)	1.42 fold enrichment (6-mer frequency, TF over GST control)	1.27 fold enrichment (6-mer frequency, TF over GST control)	1.45 fold enrichment (6-mer frequency, TF over GST control)	1.41 fold enrichment (6-mer frequency, TF over GST control)	1.41 fold enrichment (6-mer frequency, TF over GST control)	1.48 fold enrichment (6-mer frequency, TF over GST control)	1.47 fold enrichment (6-mer frequency, TF over GST control)	1.12 fold enrichment (6-mer frequency, TF over GST control)	1.31 fold enrichment (6-mer frequency, TF over GST control)
CAATAA	1.1 fold enrichment (6-mer frequency, TF over GST control)	1.14 fold enrichment (6-mer frequency, TF over GST control)	1.24 fold enrichment (6-mer frequency, TF over GST control)	1.2 fold enrichment (6-mer frequency, TF over GST control)	1.16 fold enrichment (6-mer frequency, TF over GST control)	1.14 fold enrichment (6-mer frequency, TF over GST control)	1.14 fold enrichment (6-mer frequency, TF over GST control)	1.27 fold enrichment (6-mer frequency, TF over GST control)	1.46 fold enrichment (6-mer frequency, TF over GST control)	1.11 fold enrichment (6-mer frequency, TF over GST control)
ATATAC	1.11 fold enrichment (6-mer frequency, TF over GST control)	1.16 fold enrichment (6-mer frequency, TF over GST control)	1.12 fold enrichment (6-mer frequency, TF over GST control)	1.17 fold enrichment (6-mer frequency, TF over GST control)	1.13 fold enrichment (6-mer frequency, TF over GST control)	1.2 fold enrichment (6-mer frequency, TF over GST control)	1.12 fold enrichment (6-mer frequency, TF over GST control)	1.22 fold enrichment (6-mer frequency, TF over GST control)	1.08 fold enrichment (6-mer frequency, TF over GST control)	1.21 fold enrichment (6-mer frequency, TF over GST control)
ATGGCA	1.44 fold enrichment (6-mer frequency, TF over GST control)	1.28 fold enrichment (6-mer frequency, TF over GST control)	1.1 fold enrichment (6-mer frequency, TF over GST control)	1.21 fold enrichment (6-mer frequency, TF over GST control)	1.2 fold enrichment (6-mer frequency, TF over GST control)	1.15 fold enrichment (6-mer frequency, TF over GST control)	1.31 fold enrichment (6-mer frequency, TF over GST control)	1.28 fold enrichment (6-mer frequency, TF over GST control)	1.11 fold enrichment (6-mer frequency, TF over GST control)	1.27 fold enrichment (6-mer frequency, TF over GST control)
TATTTT	1.23 fold enrichment (6-mer frequency, TF over GST control)	1.39 fold enrichment (6-mer frequency, TF over GST control)	1.5 fold enrichment (6-mer frequency, TF over GST control)	1.42 fold enrichment (6-mer frequency, TF over GST control)	1.4 fold enrichment (6-mer frequency, TF over GST control)	1.49 fold enrichment (6-mer frequency, TF over GST control)	1.45 fold enrichment (6-mer frequency, TF over GST control)	1.36 fold enrichment (6-mer frequency, TF over GST control)	1.77 fold enrichment (6-mer frequency, TF over GST control)	1.48 fold enrichment (6-mer frequency, TF over GST control)
GCCTTG	1.13 fold enrichment (6-mer frequency, TF over GST control)	1.34 fold enrichment (6-mer frequency, TF over GST control)	1.06 fold enrichment (6-mer frequency, TF over GST control)	1.31 fold enrichment (6-mer frequency, TF over GST control)	1.21 fold enrichment (6-mer frequency, TF over GST control)	1.17 fold enrichment (6-mer frequency, TF over GST control)	1.09 fold enrichment (6-mer frequency, TF over GST control)	1.23 fold enrichment (6-mer frequency, TF over GST control)	1.05 fold enrichment (6-mer frequency, TF over GST control)	1.18 fold enrichment (6-mer frequency, TF over GST control)
CCGTTC	1.48 fold enrichment (6-mer frequency, TF over GST control)	1.43 fold enrichment (6-mer frequency, TF over GST control)	1.18 fold enrichment (6-mer frequency, TF over GST control)	1.32 fold enrichment (6-mer frequency, TF over GST control)	1.37 fold enrichment (6-mer frequency, TF over GST control)	1.23 fold enrichment (6-mer frequency, TF over GST control)	1.4 fold enrichment (6-mer frequency, TF over GST control)	1.36 fold enrichment (6-mer frequency, TF over GST control)	1.11 fold enrichment (6-mer frequency, TF over GST control)	1.27 fold enrichment (6-mer frequency, TF over GST control)
ATTGTA	1.19 fold enrichment (6-mer frequency, TF over GST control)	1.19 fold enrichment (6-mer frequency, TF over GST control)	1.16 fold enrichment (6-mer frequency, TF over GST control)	1.18 fold enrichment (6-mer frequency, TF over GST control)	1.24 fold enrichment (6-mer frequency, TF over GST control)	1.21 fold enrichment (6-mer frequency, TF over GST control)	1.29 fold enrichment (6-mer frequency, TF over GST control)	1.17 fold enrichment (6-mer frequency, TF over GST control)	1.28 fold enrichment (6-mer frequency, TF over GST control)	1.21 fold enrichment (6-mer frequency, TF over GST control)
